Screening data (PubChem)
Hits are enriched below; roughly 4.7% of the tested compounds scored in any of these assays.
TIM10 inh: growth inhibitors of isogenic TIM10 control yeast, primary screen, counter-screen for tim10-1 yeast inhibitor project, luminescence, uHTS | S. cerevisiae TIM10 strain growth, BacTiter-Glo luminescence, 24 h | inhibition, % at 10 µM | actives 1.4% (n = 330,000);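 active = inhibition of 40% or more at the single tested concentration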;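 also: wild-type TIM10 isogenic control strain grown at permissive 25 °C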
PfHsp90 set2: growth inhibition of PfHsp90-expressing yeast, primary screen, antimalarial PfHsp90 inhibitor project, S. cerevisiae, BacTiter-Glo luminescence, single point, set 2; BacTiter-Glo ATP, 48 h; yeast lacking PDR1 and PDR3 efflux regulators; inhibition, % at 9.4 µM; actives 0.32% (n = 310,000); AID 504621, 2011;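 active = every replicate shows inhibition above about 80%, whatever the replicate mean, limit read from the data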
tim10-1 inh: growth inhibitors of tim10-1 mutant yeast, primary screen, luminescence, uHTS; AID 463190, 2010; S. cerevisiae tim10-1 ts strain growth, BacTiter-Glo, 24 h; actives 2.2% (n = 330,000); inhibition, % at 20 µM;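 active = inhibition of at least 40%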;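 also: mutant grown at 25 °C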
SKKanGAS inh: S. pyogenes SKKanGAS growth inhibitors in kanamycin, primary screen, streptokinase expression inhibitor project, SKKanGAS strain, BacTiter-Glo luminescence; inhibition, % at 7.5 µM; actives 1.3% (n = 300,000); AID 1662, 2009; 6 h;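 active = mean replicate score, as percent of positive control median, at least 50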;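 also: strain carries kanamycin resistance gene driven by streptokinase promoter and grows in 40 µg/ml kanamycin; loss of luminescence reflects streptokinase promoter inhibition or plain growth inhibition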
tim23-1 inh: growth inhibitors of tim23-1 mutant yeast, primary screen, luminescence, uHTS; AID 463212, 2010; actives 1.3% (n = 330,000); inhibition, % at 20 µM; S. cerevisiae tim23-1 growth, BacTiter-Glo luminescence, 24 h;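 active = growth inhibition of the mutant yeast at or above 50%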;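 also: temperature-sensitive mutant grown at 25 °C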
ATG4B inhibitor: ATG4B protease inhibitors, primary screen, biochemical, fluorescence, uHTS; Cysteine protease ATG4B (Homo sapiens), Q9Y4P1; actives 0.51% (n = 340,000); inhibition, % at 8.33 µM; ATG4B cleavage of LC3-PLA2, NBD-HPC fluorescence, 1 h; AID 504462, 2011; in the data active = inhibition above about 40%
Target sequence (Q9Y4P1 whole entry, looked up): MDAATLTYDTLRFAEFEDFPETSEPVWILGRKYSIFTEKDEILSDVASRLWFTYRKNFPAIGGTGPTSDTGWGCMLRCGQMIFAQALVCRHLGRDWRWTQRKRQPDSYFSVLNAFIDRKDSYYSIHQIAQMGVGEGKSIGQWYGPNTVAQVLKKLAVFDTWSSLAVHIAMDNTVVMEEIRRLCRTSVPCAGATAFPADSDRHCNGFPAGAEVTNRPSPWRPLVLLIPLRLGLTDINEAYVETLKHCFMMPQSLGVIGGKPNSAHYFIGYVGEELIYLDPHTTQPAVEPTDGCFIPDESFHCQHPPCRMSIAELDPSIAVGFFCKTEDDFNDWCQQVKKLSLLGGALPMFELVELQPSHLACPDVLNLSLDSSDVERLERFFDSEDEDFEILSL
tim10 confirm: growth inhibitors of wild-type TIM10 yeast, confirmation, counter-screen for tim10-1 synthetic lethality project, single concentration, luminescence, S. cerevisiae. actives 63% (n = 4,600). inhibition, % at 10 µM. AID 463215, 2010. shares compounds with TIM10 inh. S. cerevisiae tim10 strain growth, BacTiter-Glo luminescence, 24 h;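 active = inhibition of yeast growth at or above a set limit in either of two replicates at 10 µM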; also: this counterscreen used the strain with wild-type TIM10
Large screens that a line does not name were inactive (follow-up assays come after a bar, where shown).

CC(C)CC(NC(N)=O)C(=O)Nc1cccc([N+](=O)[O-])c1 (stereo unspecified)	none
COc1ccc(OC)c(/C=C/C(=O)c2ccc(Cl)cc2)c1	TIM10 inh 45 | tim10 confirm 32
COc1ccccc1/C=N/NC(=O)CSc1ccc2ccccc2n1	none
COc1cccc(NC(=O)Nc2ccc(Cc3ccncc3)cc2)c1	TIM10 inh 44 | tim10 confirm inactive
C=CCNC(=S)NNC(=O)c1ccc(OCCCC)cc1	none
COc1ccc(O)c(-c2cc(-c3cccc(Br)c3)n[nH]2)c1	TIM10 inh 53, PfHsp90 set2 94, SKKanGAS inh 56 | tim10 confirm 62
N#Cc1c(NCCCO)nc(NCc2ccccc2)c2c1CCN(Cc1ccccc1)C2	none
CC(=O)c1sc(-c2ccccn2)nc1C	none (no result: PfHsp90 set2, ATG4B inhibitor)
CCC(=O)N1CCc2cc(S(=O)(=O)NC(C(=O)Nc3cccc(C)n3)C(C)C)ccc21 (stereo unspecified)	none
Cc1c(CCC(=O)O)c(=O)oc2cc3occ(-c4ccc(F)cc4)c3cc12	none (no result: PfHsp90 set2)
Oc1ccccc1CN1CCN(C(O)(c2ccccc2)c2ccccc2)CC1	TIM10 inh 43 | tim10 confirm 52
OCCN1CCN(CC(O)COCc2ccc3c(c2)OCO3)CC1 (stereo unspecified)	none
Cc1ccc(Nc2nc(-c3sc(C)nc3C)cs2)cc1	TIM10 inh 46 | tim10 confirm 49
COc1ccc2occ(C(=O)c3cccs3)c2c1	TIM10 inh 42 | tim10 confirm 39
C#CCSc1nnnn1-c1cccc(Cl)c1	TIM10 inh 49 | tim10 confirm inactive
O=C1[C@H]2C(c3ccccc3)=NN(c3ccccc3)[C@H]2C(=O)N1c1ccccc1	TIM10 inh 49, SKKanGAS inh 89 | tim10 confirm 46
CCC(=O)c1ccc(OCC(=O)NC2CCCC2)cc1	none (no result: SKKanGAS inh)
Cc1ccc(Cc2cnc(NC(=O)c3ccco3)s2)cc1	none | tim10 confirm 40
Cc1cc(C)n(CC(O)COc2cccc(OCC(O)Cn3nc(C)cc3C)c2)n1 (stereo unspecified)	none
Cc1ccc(-c2nnc(SCc3nc4ccccc4[nH]3)n2Cc2ccco2)cc1	none
Cc1ccc(-n2nnnc2SCC(=O)c2cc(C)n(-c3cc(C)on3)c2C)cc1	TIM10 inh 43 | tim10 confirm inactive
CCCc1nc2oc3cc(OC)ccc3c(=O)c2c(=O)n1CCc1ccccc1	none
CCCCCCN1CC(=O)N2[C@@H](Cc3c([nH]c4ccccc34)C2(C)C)C1=O	none
COc1cc(C2C=C(C34CC5CC(CC(C5)C3)C4)NC(=S)N2)cc(OC)c1OC (stereo unspecified)	none
O=C(O)c1ccc(COc2ccc(/C=N/NC(=O)c3cccs3)cc2)cc1	none
O=C(NCC(=O)N1CCN(Cc2ccc3c(c2)OCO3)CC1)c1ccccc1F	TIM10 inh 97 (no result: SKKanGAS inh) | tim10 confirm inactive
COc1ccc(C2CC(=O)C(C=NCC(C)C)=C(O)C2)cc1 (stereo unspecified)	TIM10 inh 97 | tim10 confirm inactive
COc1ccc2c(c1)C(=NO)c1cc(OC)ccc1-2	TIM10 inh 45 | tim10 confirm 38
Cc1ccc(CSc2ncnc3ccccc23)cc1	none
O=C(Nc1ccc(Cl)c(Cl)c1)N1CCSC1c1ccco1 (stereo unspecified)	TIM10 inh 48 | tim10 confirm 31
CSc1nc(-c2ccccc2)nn1C(=O)c1ccc(C)cc1	TIM10 inh 42 | tim10 confirm 42
Cc1cc(C)c2c(N)c3ccccc3nc2n1	TIM10 inh 45 | tim10 confirm inactive
Cc1ccc2cc(CCNC(=O)c3cc4ccccc4o3)c(=O)[nH]c2c1C	TIM10 inh 58 | tim10 confirm 32
Cc1ccc(CNC(=O)C2CCCN(C(=O)Nc3ccc(F)cc3)C2)cc1 (stereo unspecified)	none
CCOC(=O)Nc1cccc(OCC(=O)Nc2ccc3c(c2)CCC3)c1	TIM10 inh 49 (no result: PfHsp90 set2, SKKanGAS inh) | tim10 confirm inactive
COc1ccc(C(=O)NC(Nc2ccccc2)C(Cl)(Cl)Cl)cc1 (stereo unspecified)	TIM10 inh 50 | tim10 confirm 32
O=C(NCC(=O)N1CCCC(C(F)(F)F)C1)c1ccc(Oc2ccccc2)cc1 (stereo unspecified)	none
Cc1ccc(NC(=O)C/C(N)=N/OC(=O)Nc2cccc(Cl)c2)cc1	TIM10 inh 40 (no result: SKKanGAS inh) | tim10 confirm inactive
CCCC(=O)Nc1cccc(-c2nc3ccccc3o2)c1	TIM10 inh 47 | tim10 confirm inactive
O=C(NCCc1ccccc1)c1ccc(=O)[nH]c1	none
COCCN(C(=O)c1snc(C(N)=O)c1N)C(C(=O)NC1CCCCC1)c1cc(OC)c(OC)c(OC)c1 (stereo unspecified)	none
O=C(CN1CCCC1)Nc1ccc(Br)cc1	none
O=C(Nc1ccc2c(c1)OCO2)c1ccccn1	none (no result: SKKanGAS inh)
COc1ccc(/C=N/Nc2cc(C)nc(-n3nc(C)cc3C)n2)cc1	none
CC1Cc2ccccc2N1S(=O)(=O)c1cccc(C(=O)N2CCCCC2)c1 (stereo unspecified)	none (no result: SKKanGAS inh)
Cc1ccc(O)c(NC(=O)c2noc(C(C)C)c2[N+](=O)[O-])c1	none
O=[N+]([O-])c1cccc(-c2cnc3ccccc3n2)c1	none
CCCCNC(=O)[C@]1(C)CCC[C@@]2(C)C3CC[C@@]4(C)C[C@]3(CCC21)CC4=O (stereo partly specified)	TIM10 inh 59 (no result: SKKanGAS inh) | tim10 confirm inactive
COc1ccc(-c2cc3ccc(O)cc3oc2=O)cc1	SKKanGAS inh inconclusive
O=C(Oc1c(-c2ccccc2Cl)oc2ccccc2c1=O)c1ccc(Cl)cc1	none
Cc1ccc(S(=O)(=O)c2nc(Nc3nccs3)sc2Cl)cc1	TIM10 inh 48 (no result: PfHsp90 set2) | tim10 confirm inactive
CC(=O)c1cccc(N=Nc2c(C)[nH]c3ccccc23)c1	TIM10 inh 41 | tim10 confirm inactive
O=C(O)CCSc1nc2ccc(Br)cc2[nH]1	none
O=C(/C=C/c1ccc(Br)cc1)c1ccc(NC(=O)c2ccco2)cc1	TIM10 inh 41 | tim10 confirm inactive
